For four compounds, growth results are on record in PubChem BioAssay (NCI).

What all share (experiment): NCI-60 one-dose screen, 48 h (100 = growth as untreated, 0 = no growth, -100 = all killed)
Common to all, as to details: 10 µM unless noted

Experiment [1] deals with NCI-H23 lung.
In experiment [2] the test system is NCI-H226 lung.
Experiment [3] deals with NCI-H322M lung.
For experiment [4], the system named is HOP-62 NSCLC.
Experiment [5] relates to NCI-H460 lung.
For experiment [6], the system named is HOP-92 NSCLC.
Experiment [7] deals with NCI-H522 lung.
Experiment [8] deals with A549/ATCC NSCLC.
For experiment [9], the system named is 786-0 renal.
The subject of experiment [10] is COLO 205 colon.
The test system of experiment [11] is DU-145 prostate.
Experiment [12] deals with K-562 leukemia.
Experiment [13] relates to MALME-3M melanoma.
Experiment [14] concerns MDA-MB-231 breast.
The subject of experiment [15] is RXF 393 renal.
Experiment [16] deals with SF-268 CNS.
Experiment [17] concerns SF-295 CNS.
The test system of experiment [18] is SF-539 CNS.
The test system of experiment [19] is UACC-257 melanoma.
The subject of experiment [20] is M14 melanoma.

Several values for one entry are separate records, joined by “and”; a condition that tells them apart may be missing. Equal values may be shown once. The panel holds about 83,000 compounds, 20% with a hit somewhere; the sample as a whole holds those more often.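 Assay: single dose, 48 h. Readout: percent growth (0 = no net growth; negative = cell death). Active: <10.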 Activity calls are given as the source filed them.

As for `CC(=O)Oc1cc(C(=O)O)cc(OC(C)=O)c1OC(C)=O`, the growth was 103% (inactive) and 97.3% (inactive) in [1]; 96.4% (inactive) and 89.6% (inactive) in experiment [2]; 116% (inactive) and 102% (inactive) in experiment [3]; 88.8% (inactive) and 99% (inactive) in [4]; 113% (inactive) and 108% (inactive) in [5]; 99.1% (inactive) and 107% (inactive) in experiment [6]. The growth was 100% (inactive) and 93.4% (inactive) in experiment [7]; 103% (inactive) and 90.1% (inactive) in experiment [8]; 111% (inactive) and 102% (inactive) in experiment [9]; 125% (inactive) and 122% (inactive) in experiment [10]; 118% (inactive) and 113% (inactive) in experiment [11]; 108% (inactive) in experiment [12]. In addition, the growth in experiment [13] is 115% (inactive) and 96.5% (inactive); in experiment [14], 94% (inactive) and 97.3% (inactive); in experiment [15], 99.5% (inactive) and 122% (inactive); in [16], 107% (inactive) and 102% (inactive); in experiment [17], 107% (inactive) and 102% (inactive); in [18] it was 121% (inactive) and 104% (inactive). The growth in [19] was 95.3% (inactive) and 90.7% (inactive); in experiment [20], 105% (inactive) and 99% (inactive).
`CCOC(=O)c1c(C)oc(C)c(C(=O)OCC)c1=O`: the growth in experiment [1] was 91.8% (inactive) and 96% (inactive); in experiment [2] it was 95.9% (inactive) and 104% (inactive); in experiment [3] it was 99.7% (inactive) and 107% (inactive); in experiment [4], 99.9% (inactive) and 96.7% (inactive); in [5], 108% (inactive) and 104% (inactive); in [6] it was 98.3% (inactive) and 73.8% (inactive). In addition, the growth in experiment [7] is 109% (inactive) and 94.9% (inactive); in [8], 104% (inactive) and 106% (inactive); in experiment [9], 98.8% (inactive) and 104% (inactive); in [10], 117% (inactive); in experiment [11] it was 118% (inactive) and 110% (inactive); in [12] it was 102% (inactive) and 87% (inactive). Further, the growth in [13] was 133% (inactive) and 100% (inactive); in experiment [14] it was 109% (inactive) and 108% (inactive); in [15] it was 104% (inactive) and 117% (inactive); in [16] it was 102% (inactive) and 104% (inactive); in [17], 133% (inactive) and 105% (inactive); in experiment [18], 102% (inactive) and 92.8% (inactive). The growth in [19] is 102% (inactive) and 107% (inactive); in [20], 98.8% (inactive).
Consider `CCNC(=O)Nc1ccc(-c2nc3c(c(N4CCOC[C@@H]4C)n2)CCN(C2COC2)C3)cc1`, for which the growth was 50.8% (inactive) and 20.1% (inactive) in experiment [1]; 19.7% (inactive) and -3.42% (active) in [2]; 39.3% (inactive) and 12.1% (inactive) in experiment [3]; 43.3% (inactive) and 0.37% (active) in experiment [4]; 25.7% (inactive) and 14.3% (inactive) in experiment [5]; -6.36% (active) and -16.3% (active) in experiment [6]. The growth in experiment [7] was 24.1% (inactive) and 6.99% (active); in experiment [8] it was 44.3% (inactive) and 2.19% (active); in [9], 36.6% (inactive) and 5.36% (active); in experiment [10] it was 28.4% (inactive) and 3.31% (active); in [11] it was 49.7% (inactive) and 19.4% (inactive); in experiment [12], 61.6% (inactive) and 17.2% (inactive). The growth is -9.78% (active) and -10.6% (active) in [13]; 44.5% (inactive) and 23.2% (inactive) in [14]; 3.76% (active) and -28.4% (active) in [15]; 54.3% (inactive) and 17.6% (inactive) in experiment [16]; 18.4% (inactive) and -25.6% (active) in experiment [17]; 33.2% (inactive) and -21.9% (active) in experiment [18]. Also, the growth in experiment [19] is 36.7% (inactive) and -27% (active); in experiment [20], 37.3% (inactive) and 8.1% (active).
For the compound `CC1CCCc2sc3nc(NNC(=O)c4cnccn4)n(-c4ccccc4)c(=O)c3c21` (stereo not given), the growth in experiment [1] was 23.9% (inactive) and 20.2% (inactive); in experiment [2], -2.24% (active) and -5.33% (active); in experiment [3] it was 15.9% (inactive) and 6.48% (active); in experiment [4], 4.44% (active) and 1.42% (active); in experiment [5] it was 3.62% (active) and -47.3% (active); in experiment [6], 44% (inactive) and 42.3% (inactive). For the same compound, the growth in experiment [7] was -10.4% (active) and 6.49% (active); in experiment [8], 3.51% (active) and 7.07% (active); in experiment [9] it was 16.1% (inactive) and 6.45% (active); in experiment [10], 4.98% (active) and -2.77% (active); in [11] it was 12.2% (inactive) and 12.9% (inactive); in [12] it was 14.2% (inactive) and 13.4% (inactive). Besides, the growth in experiment [13] is 15.9% (inactive) and 11.2% (inactive); in experiment [14], 28.9% (inactive) and 25.5% (inactive); in [15], 11.2% (inactive) and -15.9% (active); in experiment [16] it was 14.5% (inactive) and 5.5% (active); in experiment [17], 22.7% (inactive) and 11.3% (inactive); in experiment [18], 6.89% (active) and 6.17% (active). The growth in [19] was -7.57% (active) and -18.3% (active); in [20], 7.99% (active) and -2.42% (active).
